From PubChem
Pf growth 48h – inhibits P. falciparum growth in the first generation, 48 h; P. falciparum luciferase growth in erythrocytes, 48 h; Potency, µM (doses to about 28.7 µM), without a hit: top-dose activity change, negative = inhibition, actives largely listed as inhibitors; hit rate 5.9% among 310,000; AID 504832; further: potency means the concentration at half of the fitted maximal effect
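Cell-based growth assay: transgenic P. falciparum expressing firefly luciferase, cultured in red cells within RPMI 1640 containing 0.5% w/v Albumax, 24 mM bicarbonate and gentamycin. A drop in luciferase activity indicates inhibition.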
MARV entry inh – inhibitors of Marburg virus binding or cell entry | hit rate 1.8% among 300,000 | Marburg virus pseudotyped entry inhibition, cell reporter | Potency, µM (top dose mostly 37.8 µM), without a hit: at the top dose activity change, negative = inhibition, usual class: inhibitors; calls by dose curve; tested in HEK293 cells; further: potency means the concentration at half of the fitted maximal effect
HCV inh – inhibitors of hepatitis C virus infection; Huh7.5.1 HCVcc-Cre infection, luciferase reporter, 44 h; Potency, µM (highest dose often 41.8 µM), without a hit: at the top dose activity change, negative = inhibition, hits mostly inhibitors; hit rate 3.4% among 340,000; AID 651820; further: potency means the concentration at half of the fitted maximal effect
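Compounds are dispensed onto cells plated 4 h earlier at 1,000 per well, with HCVcc-Cre virus (about 0.5 moi) added next. Following 44 h of culture, luminescent signal is measured for 15 sec after 15 min with substrate at room temperature.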
Pf growth 96h – P. falciparum growth inhibition at 96 hour, primary screen for plastid delayed-death inhibitors. P. falciparum luciferase reporter growth, 96 h. Potency, µM (top dose mostly 28.7 µM), for the others: at the top dose activity change, negative = inhibition, hits mostly inhibitors. hit rate 6.9% among 320,000. AID 504834; further: potency means the concentration at half of the fitted maximal effect
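Plates of compound plus infected erythrocytes (2% hematocrit, 0.05% parasitemia final) incubate 96 hours, 37 C, 5% CO2. Detection reagent added; reduced luminescence from the parasites' luciferase reporter flags inhibition.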
HCMV inh – human cytomegalovirus inhibition; HFF cells, HCMV-luciferase reporter, 72 h; active compounds read low; activity change, negative = inhibition, % at 57.5 µM; hit rate 4.5% among 410,000; in the data active means activity change below about -60%; inconclusive means no clear call, values can overlap the other calls; inactive means above about -39%
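Human foreskin fibroblasts infected with luciferase-reporter HCMV at MOI 1 PFU/cell, compounds at two doses. Luciferase measured 72 h post infection; normalized to buffer-only basal and Salinomycin (10uM) controls.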
LASV entry inh – Lassa virus entry inhibition | Potency, µM (highest dose often 37.9 µM), inactives show at the highest dose activity change, negative = inhibition, hits mostly inhibitors | Lassa virus pseudotype entry inhibition, cell reporter | hit rate 1.2% among 300,000; calls by dose curve; tested in HEK293 cells; further: potency means the concentration at half of the fitted maximal effect; nearly all actives have a fitted effect of over 50% in size
* marks the source's active call; other numbers are inactive results; ? = inconclusive; . = no result shown; ! = not active in a repeat; [ ] = another dose, or the depositor's remark. Most compounds without a hit are left out; they make up all but 14% or so of the library. Unless noted, the call rests on the fitted dose curve; in most records, active means well fitted inhibition curve with a large enough effect; inconclusive means small, poorly fitted or top-dose-only effect, or another doubt; inactive means no such curve, though single readings can be large or run the other way. On the % scale 0 is the no-effect control and ±100 the full control effect.

SMILES	Pf growth 48h	MARV entry inh	HCV inh	Pf growth 96h	HCMV inh	LASV entry inh
Cc1ccc(NC(=O)CCC(=O)NNC(=O)COc2cccc3ccccc23)c(C)c1	35%	-8%	6%	9%	8	7%
COc1cc([C@@H]2C(C#N)=C(N)Oc3cc(C)n(CCc4ccccc4)c(=O)c32)cc2c1OCO2	.	-22%	.	.	.	.
CCc1cc2cc(C(=O)Nc3ccc(F)cc3)sc2s1	-2%	?	-23%	0.41µM*	-14	0%
CC1Cc2cc(S(=O)(=O)N3CCCC(C(=O)N4CCCCC4)C3)ccc2N1C(=O)C1CC1 (stereo not drawn)	13µM*	.	-14%	13µM*	-40	.
Cc1ccc(C(C(=O)NCc2ccco2)N(Cc2ccco2)C(=O)CNC(=O)c2ccco2)cc1 (stereo not drawn)	-5%	?	19%	6.6µM*	-25	20%
Cc1ccc(S(=O)(=O)N2CCN(C(=O)c3cc(=O)[nH]c4ccccc34)CC2)c(C)c1	?	?	14µM*	?	-2	?
CCC(c1nnnn1Cc1cccs1)N1CCN(c2nc3ccccc3s2)CC1 (stereo not drawn)	9.3µM*	?	?	?	?	-14%
CC(=O)N1CCN(C(=O)c2cccc(S(=O)(=O)N3CCN(c4ccccc4)CC3)c2)CC1	?	.	4%	-30%	-37	.
NC(=O)c1c(NC(=O)c2cccs2)sc2c1CCCCCC2	58%	?	10µM*	14%	9	?
O=C(CCC(=O)N/N=C/c1ccco1)N/N=C/c1ccco1	0%	?	16%	1%	38	1%
CC1=CN2C(=N)/C(=C/c3ccc([N+](=O)[O-])o3)C(=O)N=C2S1	14%	?	11%	-27%	-96*	-14%
CCn1c2ccccc2c2cc(/C=N/NC(=O)c3cc(O)cc(O)c3)ccc21	?	?	?	15%	-16	?
CCOC(=O)N1CCN(C(=O)CN(c2ccc(C)cc2C)S(=O)(=O)c2ccccc2)CC1	.	-14%[46.1 µM]	.	.	-14	?
CC(C)CCc1noc(CN(C)CCC2CCOCC2)n1	7%	0%[46.1 µM]	8%	7%	-19	-12%
O=C(N/N=C/c1ccc(-c2ccccc2[N+](=O)[O-])o1)[C@H]1C[C@@H]1c1ccccc1	0%	?	?	25%	?	0.82µM*
C#CCOCCOCCOCCNc1nc(N2CCN(C(=O)[C@H]([C@@H](C)CC)n3cc([C@@H](N)Cc4ccc(O)cc4)nn3)CC2)nc(N2CCN(C(=O)[C@H]([C@@H](C)CC)n3cc([C@@H](N)CC(C)C)nn3)CC2)n1	1.9µM*	.	-3%	1.5µM*	27	.
Cc1ccc2c(c1)[C@@H]1[C@H](CO2)[C@H](c2ccccc2)[C@@]2(C)C(=O)N[C@H](C)C(=O)N12	.	.	4%	.	2	.
Cc1cc(S(=O)(=O)NCc2ccccc2)ccc1OCC(=O)Nc1cccc([N+](=O)[O-])c1	?	12µM*	?	-15%	-8	?
Cc1cccc(Oc2nc(-c3ccccc3)cc(C)c2S(C)(=O)=O)c1C	?	?	10µM*	.	0	?
Cc1c(C(=O)O)sc(=S)n1-c1ccc(Cl)cc1	-9%	5%	2%	-5%	?	4%
O=C(NCC1CCN(Cc2ccc(F)cc2)CC1)Nc1cc(F)ccc1F	?	.	-30%	0%	56	.
CNC(=O)COc1ccccc1C(=O)Nc1ccc2c(c1)oc1ccccc12	.	21µM*	?	4.7µM*	-69*	?
COc1ccc(C2=C(C)C(=O)N(Cc3ccc(C(=O)NCc4cccc(C)c4)cc3)S2(=O)=O)cc1	.	.	.	.	-20	?
C[C@H](CO)N1C[C@H](C)[C@H](CN(C)S(=O)(=O)c2ccc(F)cc2)OCc2cnnn2CCCC1=O	.	.	.	.	-7	.
CCN(CC(=O)NCc1cccs1)C(=O)c1ccc(S(=O)(=O)N(C)c2ccccc2)cc1	.	-4%	-5%	.	-14	?
SMILES	Pf growth 48h	MARV entry inh	HCV inh	Pf growth 96h	HCMV inh	LASV entry inh
Cc1cc(N2CCN(C)CC2)nc2ccc(NC(=O)c3ccccc3F)cc12	33%	?	-24%	9.3µM*	19	?
COC(=O)c1ccc(N2CCC(c3cc(-c4ccc(OC)cc4)n[nH]3)CC2)c([N+](=O)[O-])c1	?	?	11µM*	?	-33	?
CCS(=O)(=O)c1nc(S(=O)(=O)c2ccc(Cl)cc2)c(NCc2ccco2)s1	?	11%	2%	?	-34	3%
O=C(Cc1ccc(F)cc1)NCc1nc2cccnc2n1Cc1ccc(F)cc1	.	.	.	.	-23	-2%[46.1 µM]
CC(C)C[C@H]1COc2cccc(N3CCCC3)c2S(=O)(=O)N1	.	.	.	.	4	?
Cc1sc(NC(=O)c2ccco2)c(C(=O)c2ccc(Cl)cc2)c1C	-14%	-8%	0%	21%	24	-3%
Cc1ccccc1OCC(=O)Nc1cc(S(=O)(=O)N2CCCCC2)ccc1N1CCN(C)CC1	4%	?	11µM*	?	?	?
CCCN(C(=O)Cn1cnc2sc(C)c(S(=O)(=O)N3CCN(c4ncccn4)CC3)c2c1=O)c1cccc(C)c1	.	35%[46.1 µM]	.	.	-17	-9%[46.1 µM]
COc1ccc(OC)c2sc(N3CCCCC3)nc12	30%	-16%	13µM*	39%	8	-18%
CC(=O)c1ccc(N2CCN(S(=O)(=O)c3c(C)nc4sc(C)cn4c3=O)CC2)cc1	.	.	.	.	1	0%[46.1 µM]
COc1ccc(C2CC(=O)C=C3c4ccc(OC)cc4CCC32)cc1 (stereo not drawn)	.	.	.	.	-11	.
COc1ccc(CC2(CO)CCN(Cc3cccnc3)CC2)cc1	10µM*	23%[46.1 µM]	5%	-18%	4	5%
Cc1cc(N/N=C/c2ccccc2)nc(N2CCOCC2)n1	28%	1.6µM*	?	0%	19	6%
COc1ccccc1N1CCN(C(=O)c2c(C)oc3ncn(C)c(=O)c23)CC1	.	.	.	.	-3	9%[46.1 µM]
N#Cc1c(-c2ccc(Cl)cc2)n(O)c2ccccc12	.	8.9µM*	?	.	.	13µM*
C#CCCC[C@@H](/C=C/C(=O)OCC)NC(=O)C(F)(F)F	.	.	.	.	0	.
C/C(=N\Nc1ncc(Cl)cc1Cl)c1ccccn1	-27%	0.89µM*	?	?	.	?
COc1ccc(NC(=O)N2CC(=O)N3[C@H](CO)[C@@H](c4ccc(Br)cc4)[C@@H]3C2)cc1	.	.	.	.	-1	.
Cn1nccc1C(=O)N1CCN(C23CC4CC(CC(C4)C2)C3)CC1	7%	1%[46.1 µM]	7%	?	13	-4%[46.1 µM]
CCOc1ccccc1NC(=O)COc1coc(CN2CCc3ccccc3C2)cc1=O	-15%	-9%	?	13µM*	-10	-21%
CCOC(=O)N1CCN(c2c(NCc3ccc(Cl)cc3)c(=O)c2=O)CC1	.	.	?	-46%	-75*	.
CCN1/C(=C2/SC(=S)N(C)C2=O)C=Cc2cc(C)ccc21	.	-1%[46.1 µM]	13%	.	-22	24%
